# Measurements reported in the supplement of paper PMC12494721.
# Structures can show the parent of a compound that is named as a salt.
# How the values were obtained:
# Conditions in all cases: incubation time: 27 h, anaerobic, 37 °C;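 for the amine columns active = adjusted P below 0.05 in both replicates with a change the same way and a mean fold change under 0.8 or over 1.25; inactive = the rest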
# [1] = tested on: Clostridium sporogenes DSM 1664; experiment: growth (OD595) fold change vs plate DMSO controls (fold change (ratio)); higher = more growth
# Outline: (§1)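 The measure reported is growth, taken as fold change against the median of DMSO controls on the same plate. Anaerobic mGAM cultures in 96-well plates (27 h, 37 °C) were read at 595 nm, blank-subtracted, corrected for compound background using 20 µM compound solutions in water, and multiplied by a calibration factor of 5 to give OD. Any fold change above 1.5 became NA, and 2 biological replicates were averaged.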
# Escherichia coli IAI1 [2] = experiment: as above
# Outline: as §1
# [3] = tested on: Klebsiella aerogenes DSM 30053; experiment: as above
# Outline: as §1
# [4] = tested on: Ruminococcus gnavus DSM 108212; experiment: as above
# Outline: as §1
# [5] = tested on: Klebsiella aerogenes DSM 30053; experiment: fold change of Histamine concentration vs plate DMSO controls (fold change (ratio)); higher = more amine produced, active = hit call of the paper (significant change in both replicates, either direction)
# Outline: (§2)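 In 80 µL wells, cultures of four gut bacterial strains in mGAM started at OD 0.1 before a 1:1 dilution and grew anaerobically at 37 °C for 27 h. Compounds were added to 20 µM final, except sweeteners at 50 µM final. After extraction of whole cultures with cold acetonitrile/methanol plus 0.1% formic acid and centrifugation, amines were measured by LC–triple-quadrupole MS in dynamic MRM mode against external calibration curves, with within-batch drift correction. Values give fold change over DMSO controls on the same plate, averaged across 2 biological replicates.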
# [6] = tested on: Clostridium sporogenes DSM 1664; experiment: fold change of Tryptamine concentration vs plate DMSO controls (fold change (ratio)); higher = more amine produced, active = hit call of the paper (significant change in both replicates, either direction)
# Outline: as §2
# [7] = tested on: Ruminococcus gnavus DSM 108212; experiment: as above
# Outline: as §2
# Escherichia coli IAI1 [8] = experiment: fold change of Putrescine concentration vs plate DMSO controls (fold change (ratio)); higher = more amine produced, active = hit call of the paper (significant change in both replicates, either direction)
# Outline: as §2
# [9] = tested on: Klebsiella aerogenes DSM 30053; experiment: as above
# Outline: as §2
# Escherichia coli IAI1 [10] = experiment: fold change of Cadaverine concentration vs plate DMSO controls (fold change (ratio)); higher = more amine produced, active = hit call of the paper (significant change in both replicates, either direction)
# Outline: as §2
# [11] = tested on: Klebsiella aerogenes DSM 30053; experiment: as above
# Outline: as §2
# [12] = tested on: Ruminococcus gnavus DSM 108212; experiment: fold change of 2-Phenylethylamine concentration vs plate DMSO controls (fold change (ratio)); higher = more amine produced, active = hit call of the paper (significant change in both replicates, either direction)
# Outline: as §2
SMILES,growth [1],growth (Escherichia coli IAI1 [2]),growth [3],growth [4],fold change of Histamine concentration [5],fold change of Tryptamine concentration [6],fold change of Tryptamine concentration [7],fold change of Putrescine concentration (Escherichia coli IAI1 [8]),fold change of Putrescine concentration [9],fold change of Cadaverine concentration (Escherichia coli IAI1 [10]),fold change of Cadaverine concentration [11],fold change of 2-Phenylethylamine concentration [12]
O=C(N/N=C/c1ccc([N+](=O)[O-])o1)c1ccc(O)cc1 [Nifuroxazide] (20 µM),1.11,1.03,0.907,1.2,1.01 (inactive),0.998 (inactive),0.89 (inactive),0.759 (active),0.954 (inactive),1.58 (active),1.02 (inactive),0.626 (active)
CN1C(C(=O)Nc2ccccn2)=C(O)c2ccccc2S1(=O)=O [Piroxicam] (20 µM),1.07,1.03,1.02,1.05,0.953 (inactive),1.09 (inactive),0.99 (inactive),1.03 (inactive),0.99 (inactive),1.02 (inactive),1.04 (inactive),0.999 (inactive)
CCC(=O)O[C@]1(C(=O)SCF)[C@H](C)C[C@H]2[C@@H]3C[C@H](F)C4=CC(=O)C=C[C@]4(C)[C@@]3(F)[C@@H](O)C[C@@]21C [Fluticasone propionate] (20 µM),0.911,0.976,1.03,0.998,1.04 (inactive),0.989 (inactive),0.935 (inactive),0.994 (inactive),1.01 (inactive),0.995 (inactive),1.01 (inactive),0.931 (inactive)
Nc1ccc(S(=O)(=O)NC(=O)c2ccccc2)cc1 [Sulfabenzamide] (20 µM),1.18,1.07,1.05,1.1,0.998 (inactive),1.07 (inactive),1.04 (inactive),0.947 (inactive),0.991 (inactive),0.967 (inactive),1.01 (inactive),1.09 (inactive)
Nc1ccc(S(=O)(=O)Nc2nccs2)cc1 [Sulfathiazole] (20 µM),0.969,0.979,1.03,0.853,1 (inactive),0.968 (inactive),1.03 (inactive),0.955 (inactive),1.02 (inactive),1.03 (inactive),1.01 (inactive),1.03 (inactive)
CC1COc2ccccc2N1C(=O)C(Cl)Cl (stereo not drawn) (20 µM),0.957,1.02,1.02,0.965,1.02 (inactive),1.02 (inactive),1.06 (inactive),0.986 (inactive),0.941 (inactive),1.04 (inactive),1.05 (inactive),1.11 (inactive)
C[N+](C)(C)CCOC(N)=O [Carbachol chloride] (20 µM),0.948,1,0.997,1.09,1.01 (inactive),1.07 (inactive),1.09 (inactive),0.986 (inactive),0.983 (inactive),0.957 (inactive),1.01 (inactive),1.11 (inactive)
COc1ccccc1Oc1c(NS(=O)(=O)c2ccc(C(C)(C)C)cc2)nc(-c2ncccn2)nc1OCCO [Bosentan] (20 µM),1.15,1.14,1.23,1.2,0.938 (inactive),0.987 (inactive),0.978 (inactive),1.09 (inactive),1.05 (inactive),1.03 (inactive),1.04 (inactive),0.959 (inactive)
CN(C)CC/C=C1\c2ccccc2CSc2ccccc21 [Dosulepin hydrochloride] (20 µM),1.07,0.99,0.968,0.844,0.887 (inactive),1.17 (inactive),0.961 (inactive),1.03 (inactive),0.941 (inactive),1.01 (inactive),1.06 (inactive),0.952 (inactive)
CCN1CC(CCN2CCOCC2)C(c2ccccc2)(c2ccccc2)C1=O (stereo not drawn) [Doxapram hydrochloride] (20 µM),1.01,0.969,0.996,0.884,0.932 (inactive),1.09 (inactive),1.07 (inactive),0.977 (inactive),0.978 (inactive),1.01 (inactive),1.02 (inactive),1.08 (inactive)
O=C1[C@H]2CCCC[C@H]2C(=O)N1CCCCN1CCN(c2nsc3ccccc23)CC1 [Perospirone hydrochloride] (20 µM),1.12,0.968,1.01,1.32,0.986 (inactive),1.02 (inactive),0.767 (inactive),0.989 (inactive),1.01 (inactive),1.03 (inactive),1.02 (inactive),0.819 (inactive)
CCCc1nc2c(C)cc(-c3nc4ccccc4n3C)cc2n1Cc1ccc(-c2ccccc2C(=O)O)cc1 [Telmisartan] (20 µM),0.962,0.99,1.02,0.953,1.02 (inactive),0.911 (inactive),0.966 (inactive),1.04 (inactive),1.01 (inactive),1.05 (inactive),0.996 (inactive),1.01 (inactive)
CCCCCNC(=N)N/N=C/c1c[nH]c2ccc(OC)cc12 [Tegaserod maleate] (20 µM),0.905,1.01,1,1.08,0.983 (inactive),0.923 (inactive),0.791 (inactive),0.992 (inactive),0.997 (inactive),1.04 (inactive),1 (inactive),0.994 (inactive)
CCN1/C(=C/C=C/C=C/c2sc3ccccc3[n+]2CC)Sc2ccccc21 [Dithiazanine iodide] (20 µM),0.625,0.879,0.837,1.24,0.924 (inactive),0.849 (inactive),0.749 (active),1.05 (inactive),1.01 (inactive),1.07 (inactive),0.995 (inactive),0.699 (active)
O=C1Nc2ccc(Cl)cc2[C@@](C#CC2CC2)(C(F)(F)F)O1 [Efavirenz] (20 µM),1.25,1.01,1.02,1.22,0.986 (inactive),1.02 (inactive),0.936 (inactive),1.04 (inactive),0.985 (inactive),1.02 (inactive),0.997 (inactive),0.935 (inactive)
O=C(O)c1cc(=O)[nH]c(=O)[nH]1 [Orotic acid] (20 µM),1.11,0.979,1.01,1.22,0.955 (inactive),1.01 (inactive),0.967 (inactive),0.995 (inactive),1.01 (inactive),1.03 (inactive),0.993 (inactive),0.948 (inactive)
CCN(CC)CCOC(=O)C(c1ccccc1)c1ccccc1 [Adiphenine hydrochloride] (20 µM),1.07,1.03,1.16,1,0.877 (inactive),1.05 (inactive),0.977 (inactive),1 (inactive),0.932 (inactive),1.01 (inactive),1.03 (inactive),0.968 (inactive)
NC[C@H]1CC[C@H](C(=O)O)CC1 [Tranexamic acid] (20 µM),1.06,1.02,1,1.14,0.965 (inactive),1.03 (inactive),0.85 (inactive),0.977 (inactive),1.01 (inactive),1.01 (inactive),1.01 (inactive),0.849 (inactive)
CC1(C)O[C@@H]2C[C@H]3[C@@H]4CCC5=CC(=O)C=C[C@]5(C)[C@H]4[C@@H](O)C[C@]3(C)[C@]2(C(=O)CO)O1 [Desonide] (20 µM),0.99,1.02,1.01,1.21,1.05 (inactive),1.18 (inactive),1.14 (inactive),0.903 (inactive),0.991 (inactive),0.893 (inactive),0.997 (inactive),1.23 (inactive)
Cc1ccccc1N1C(=O)c2cc(S(N)(=O)=O)c(Cl)cc2NC1C (stereo not drawn) [Metolazone] (20 µM),1.14,0.984,1.02,1.07,1.04 (inactive),0.993 (inactive),1.03 (inactive),1.02 (inactive),0.995 (inactive),0.977 (inactive),0.993 (inactive),1.04 (inactive)
CCOC(=O)[C@H](CCc1ccccc1)N[C@@H](C)C(=O)N1C(=O)N(C)C[C@H]1C(=O)O [Imidapril hydrochloride] (20 µM),1.19,1.05,1.05,1.2,0.963 (inactive),0.931 (inactive),1.03 (inactive),1.05 (inactive),0.997 (inactive),1.01 (inactive),0.989 (inactive),1.05 (inactive)
CO[C@@H]1[C@@H](O[C@@H]2O[C@H](C)[C@@H](O[C@H]3C[C@@](C)(O)[C@@H](O)[C@H](C)O3)[C@H](N(C)C)[C@H]2O)[C@@H](CC=O)C[C@@H](C)[C@@H](O[C@H]2CC[C@H](N(C)C)[C@@H](C)O2)/C=C/C=C/C[C@@H](C)OC(=O)C[C@H]1OC(C)=O [Acetyl spiramycin] (20 µM),0.00073,1.03,0.958,0.154,0.621 (active),0.0194 (active),0.153 (active),0.875 (inactive),1.03 (inactive),0.989 (inactive),1.03 (inactive),0.156 (active)
CN1CCCC(CC2c3ccccc3Sc3ccccc32)C1 (stereo not drawn) [Metixene hydrochloride] (20 µM),1.02,0.988,1.02,1.25,0.998 (inactive),1.06 (inactive),0.807 (inactive),0.956 (inactive),1.02 (inactive),0.999 (inactive),1.01 (inactive),0.88 (inactive)
CCOC(=O)[C@@](C)(N)Cc1ccc(O)c(O)c1 [Methyldopate hydrochloride] (20 µM),0.926,1.05,1.03,1.14,0.963 (inactive),1.04 (inactive),1.09 (inactive),1.22 (inactive),0.975 (inactive),0.898 (inactive),1.02 (inactive),1.07 (inactive)
